# Compound activity as filed in PubChem BioAssay.
# A selection: hits, their analogues and other compounds. The true share with any hit is near 1.4%.
# MbtI inh: inhibitors of Mycobacterium tuberculosis siderophore enzyme MbtI; purified MbtI enzyme, fluorescence intensity read-out; inhibition, % (concentration not given with the values); 100,000 tested, 0.89% active; AID 493033; in the data active means inhibition mostly above about 56%, no sharp cut-off; inactive means mostly below about 77%
# Target sequence (P9WFX0 whole entry, looked up): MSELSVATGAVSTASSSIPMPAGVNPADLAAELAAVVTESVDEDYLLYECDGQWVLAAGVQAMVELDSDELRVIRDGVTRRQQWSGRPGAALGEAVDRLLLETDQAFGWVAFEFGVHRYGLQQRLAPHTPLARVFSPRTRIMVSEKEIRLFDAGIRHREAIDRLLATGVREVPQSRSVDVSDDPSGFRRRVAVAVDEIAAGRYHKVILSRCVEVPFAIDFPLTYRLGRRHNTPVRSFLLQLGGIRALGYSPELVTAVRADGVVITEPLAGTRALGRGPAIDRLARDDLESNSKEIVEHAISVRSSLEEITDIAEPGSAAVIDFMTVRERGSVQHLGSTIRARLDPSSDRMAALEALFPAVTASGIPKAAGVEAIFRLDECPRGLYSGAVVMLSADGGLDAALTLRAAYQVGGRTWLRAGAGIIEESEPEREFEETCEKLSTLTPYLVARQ
# Mtb MenB inh: inhibitors of Mycobacterium tuberculosis MenB enzyme; P9WNP5; 100,000 tested, 0.43% active; AID 540299; inhibition, % (concentration not given with the values); MenB enzyme assay, absorbance read-out; in the data active means inhibition above about 21%, passing the limit was not always enough
# PV pol inh: poliovirus RNA polymerase inhibition | poliovirus polymerase elongation, fluorescence polarization; stronger effect = lower value | % elongation, % (compound at 16.7 µg/mL) | 150,000 tested, 0.66% active | AID 588519; in the data active means % elongation below about 90%
# AID504770: E. coli YBA685 growth inhibition, screen for V. cholerae RctB inhibitors. E. coli YBA685 rctB-dependent plasmid, OD600 growth, 3 h; stronger effect = lower value. z-score (no concentration beside the values). 130,000 tested, 0.27% active; in the data active means z-score below about -2, passing the limit was not always enough
# * hit, by the source's call; x = no result shown; ! = repeats disagree.
SMILES,MbtI inh,Mtb MenB inh,PV pol inh,AID504770
Nc1c(C(=O)Nc2ccccc2)nnn1Cc1ccccc1,-39.8,-6.4,98.0,0.1
CC1(C)CC(=O)C2=C(C1)NC(=O)C(C#N)C2c1ccccc1 (stereo not given),6.5,-15.8,99.0,1.8
Nc1sc2c(c1C(=O)Nc1cccc(Cl)c1)CCCCC2,x,-14.3,104.0,0.05
O=C(/C=C/c1ccco1)/C=C/c1ccco1,26.2,-44.4,80.0*,-0.85
Cc1nc(Cc2nnc(SCc3cn4cccc(C)c4n3)o2)cs1,0.6,6.5,100.0,-0.5
CN1CCN(Cc2nc(/C=C/c3cc(C(F)(F)F)cc(C(F)(F)F)c3)no2)CC1,x,x,x,0.2
c1ccc2oc(Cc3nc4ccccc4s3)nc2c1,-2.6,-11.6,100.0,-0.6
O=C(CSc1ncccc1C(=O)Nc1ccnn1C1CCCCC1)Nc1ccc2c(c1)OCO2,4.0,2.5,106.0,-0.15
N#Cc1ccc(OCC(=O)Nc2cccnc2Cl)cc1,-12.8,x,99.0,0.65
O=C(OCc1nnc(-c2cc3c(s2)CCCC3)o1)c1cccc(CN2C(=O)c3ccccc3C2=O)c1,4.7,-2.5,106.0,-0.1
O=C(O)CCC(=O)Nc1ccc(O)c(C(=O)O)c1,105.7,6.3,87.0*,0
CC1=CC(=O)c2ccccc2C1=O,10.0,-6.0,99.0,0.65
CCNC(=O)CCOc1cccc(C)c1,0.5,1.7,52.0*,-0.05
Oc1ccc(O)c(C2CC3CCC2C3)c1 (stereo not given),102.5*,-30.2,99.0,-0.4
CC(C)c1ccc(C2=CC(=O)C=CC2=O)cc1,88.7,-7.8,105.0,-2.05
COc1ccccc1NC(=O)Cn1cnc2sc(C(=O)OC(C)C)c(C)c2c1=O,x,-4.9,107.0,0.2
CC(C)COc1ccc(C(=S)N2CCCCC2)cc1,54.1*,-12.5,103.0,0.85
COC(=O)c1c(-c2cccs2)csc1NC(=O)c1ccc(C(C)(C)C)cc1,x,x,77.0*,x
CC1Cc2ccccc2N1C(=O)c1ccc(Cl)cc1 (stereo not given),-8.5,-26.7,103.0,-1
O=C(COc1ccccc1)N=Nc1c(O)[nH]c2ccccc12,-8.3,-66.8,100.0,-0.45
COC(=O)COc1ccc2cccc(-n3cnnn3)c2c1,89.6,38.8*,101.0,1.25
Cc1ccc(N(CC(=O)Nc2ccc(C)c(Cl)c2)S(=O)(=O)c2cccs2)cc1,x,x,89.0*,x
O=C(COC(=O)C1CC(=O)N(Cc2ccco2)C1)Nc1cccc(C(=O)Nc2cccc(C(F)(F)F)c2)c1 (stereo not given),-5.2,-34.0,104.0,-0.65
CC(=O)Nc1sc2c(c1-c1nsc(=O)o1)CCCC2,x,-30.0,82.0*,-0.8
COC(=O)c1c(-c2ccccc2)csc1N,58.8*,-19.0,94.0,-0.75
SMILES,MbtI inh,Mtb MenB inh,PV pol inh,AID504770
CCCNCc1ccccc1,-2.2,32.2*,99.0,-0.1
O=C(N/N=C/c1ccc(O)c(O)c1O)c1cccc(S(=O)(=O)Nc2ccccc2Cl)c1,55.0*,-1.9,103.0,1.45
N=C(N)Cc1c(Cl)cccc1Cl,x,x,x,2.95
NS(=O)(=O)c1ccc(-n2cccc2C=C2C(=O)NC(=S)NC2=O)cc1,97.0*,-5.7,100.0,-0.5
CCOc1ccc(OCCCCN(C)C)cc1,1.4,-29.5,101.0,0.2
CSc1nc2c(=S)[nH]c(=S)[nH]c2s1,55.4*,-94.9,82.0*,-1.1
CCOc1ccc(CN2CCc3nc(N4CCN(c5ccccn5)CC4)ncc3C2)cc1OC,x,x,13.0*,x
O=C(CNCCc1ccc2c(c1)OCCO2)NC1CCCCCC1,-6.8,-23.2,104.0,-0.3
O=C1CC(C(=O)Nc2cc(Cl)cc(Cl)c2)C2=C(CCCC2=O)N1 (stereo not given),3.4,-13.5,100.0,0
O=C(N/N=C1\C/C(=N\NC(=O)c2ccncc2)c2ccccc21)c1ccncc1,-34.5,-205.7,87.0*,-2.3
CC(C)Cc1cc(C(=O)O)nc(=O)[nH]1,8.1,37.7*,99.0,1.4
CCS(=O)(=O)c1ccc2oc(SCC(=O)N3CC(C)OC(C)C3)nc2c1 (stereo not given),-10.2,20.1,106.0,-1.05
CSC1=C(C#N)C2(CCCC2)C(C#N)C(=O)N1 (stereo not given),-12.1,x,105.0,-0.05
CCCNC(=O)NCc1cc(C)n(-c2ccc(Cl)cc2)c1C,-3.5,-10.3,101.0,0.1
Nc1ccc(S(=O)(=O)CCSS(=O)(=O)c2ccc(N)cc2)cc1,99.2*,7.3,63.0*,-0.1
CCOC1(O)C(=O)c2ccccc2C(=O)C1(O)OCC (stereo not given),78.6,x,x,-1.25
CC(=O)Nc1ccc(O)c(C(=O)O)c1,x,x,x,-0.65
CN1/C(=C/c2cccc[n+]2C)C=Cc2ccccc21,3.2,-84.4,87.0*,-0.8
CN=Cc1cc(-c2ccccc2)n(C)c1S,98.5*,-144.0,101.0,1.4
O=C(COC(=O)/C=C/c1ccc(F)cc1)Nc1ncccn1,-3.5,-38.8,84.0*,-0.15
